# Reference: PubChem BioAssay AID1159580 (chemical genetic matrix, 2015)
# “And” between values parts separate entries of the source, which are not always exact repeats. Equal entries are not always repeated. In all, about 5,500 compounds went through this assay and about 2,000 (36%) were called active. Not shown: some 18% with an inconclusive outcome. The list shows a part of the results. A number with no mark means an inactive call. Rule as the data show it: active = normalized growth mostly below about 0.91 (no sharp cut-off); inconclusive = no clear call, values can overlap the other calls; inactive = mostly above about 0.92.
# Experiment: chemical genetic growth profiling, strain panel (AID 1159580);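 also: tested at 20 µM; growth read once vehicle control cultures reached saturation at 30 °C; 1 = growth at the plate median or of vehicle wells; lower values mean less growth of the strain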
# Settings: S. cerevisiae deletion strains, growth OD
smiles,measurement,setting,value
O=[N+]([O-])c1cc([As](=O)(O)O)ccc1O,normalized growth,"locus YAL013W, strain DEP1, active compounds read low",0.987
same,normalized growth,"locus YAL021C, strain ccr4, active compounds read low",0.965
same,normalized growth,"locus YAL026C, strain drs2, active compounds read low",0.975
same,normalized growth,"locus YAL030W, strain snc1, active compounds read low",0.971
same,normalized growth,"locus YBL061C, strain skt5, active compounds read low",0.979
same,normalized growth,"locus YBR009C, strain hhf1, active compounds read low",0.975
same,normalized growth,"locus YBR021W, strain FUR4, active compounds read low",1.01
same,normalized growth,"locus YBR023C, strain chs3, active compounds read low",0.986
same,normalized growth,"locus YBR171W, strain sec66, active compounds read low",0.946
same,normalized growth,"locus YBR229C, strain ROT2, active compounds read low",1
same,normalized growth,"locus YBR231C, strain swc5, active compounds read low",0.946
same,normalized growth,"locus YBR279W, strain paf1, active compounds read low",0.963
same,normalized growth,"locus YCL011C, strain gbp2, active compounds read low",0.991
same,normalized growth,"locus YCL016C, strain dcc1, active compounds read low",0.99
same,normalized growth,"locus YCL029C, strain bik1, active compounds read low",0.914
same,normalized growth,"locus YCL069W, strain vba3, active compounds read low",0.967
same,normalized growth,"locus YCR088W, strain abp1, active compounds read low",0.975
same,normalized growth,"locus YDL005C, strain med2, active compounds read low",0.972
same,normalized growth,"locus YDL035C, strain GPR1, active compounds read low",1
same,normalized growth,"locus YDL040C, strain nat1, active compounds read low",0.958
same,normalized growth,"locus YDL074C, strain BRE1, active compounds read low",0.977
same,normalized growth,"locus YDL101C, strain DUN1, active compounds read low",1
same,normalized growth,"locus YDL134C, strain PPH21, active compounds read low",0.989
same,normalized growth,"locus YDL185W, strain tfp1, active compounds read low",0.978
same,normalized growth,"locus YDL192W, strain arf1, active compounds read low",0.214 (active)
same,normalized growth,"locus YDR001C, strain nth1, active compounds read low",0.967
same,normalized growth,"locus YDR069C, strain doa4, active compounds read low",0.945
same,normalized growth,"locus YDR101C, strain arx1, active compounds read low",0.759 (active)
same,normalized growth,"locus YDR137W, strain rgp1, active compounds read low",0.984
same,normalized growth,"locus YDR150W, strain NUM1, active compounds read low",0.987
same,normalized growth,"locus YDR159W, strain sac3, active compounds read low",0.978
same,normalized growth,"locus YDR162C, strain NBP2, active compounds read low",0.962
same,normalized growth,"locus YDR195W, strain ref2",0.898
same,normalized growth,"locus YDR297W, strain sur2, active compounds read low",0.971
same,normalized growth,"locus YDR318W, strain mcm21, active compounds read low",0.0896 (active)
same,normalized growth,"locus YDR334W, strain swr1, active compounds read low",0.958
same,normalized growth,"locus YDR335W, strain msn5, active compounds read low",0.972
same,normalized growth,"locus YDR388W, active compounds read low",0.112 (active)
same,normalized growth,"locus YDR392W, strain spt3, active compounds read low",0.989
same,normalized growth,"locus YDR502C, strain sam2, active compounds read low",0.247 (active)
same,normalized growth,"locus YEL003W, strain gim4, active compounds read low",0.963
same,normalized growth,"locus YEL037C, strain rad23, active compounds read low",0.953
same,normalized growth,"locus YEL061C, strain CIN8 (second series), active compounds read low",0.971
same,normalized growth,"locus YEL061C, strain CIN8, active compounds read low",0.993
same,normalized growth,"locus YER015W, strain faa2, active compounds read low",0.958
same,normalized growth,"locus YER016W, strain bim1, active compounds read low",0.997
same,normalized growth,"locus YER110C, active compounds read low",0.566 (active)
same,normalized growth,"locus YER111C, strain swi4, active compounds read low",0.949
same,normalized growth,"locus YER155C, strain BEM2 (second series), active compounds read low",0.953
same,normalized growth,"locus YER155C, strain BEM2, active compounds read low",0.998
same,normalized growth,"locus YER167W, strain BCK2, active compounds read low",1.02
same,normalized growth,"locus YFR010W, strain ubp6, active compounds read low",0.949
same,normalized growth,"locus YGL078C, strain dbp3, active compounds read low",0.406 (active)
same,normalized growth,"locus YGL086W, strain mad1, active compounds read low",0.0902 (active)
same,normalized growth,"locus YGL167C, strain pmr1, active compounds read low",0.971
same,normalized growth,"locus YGL173C, strain kem1, active compounds read low",0.964
same,normalized growth,"locus YGL227W, strain vid30, active compounds read low",0.964
same,normalized growth,"locus YGL240W, strain doc1, active compounds read low",0.946
same,normalized growth,"locus YGL248W, strain PDE1, active compounds read low",0.992
same,normalized growth,"locus YGL253W, strain hxk2, active compounds read low",0.963
same,normalized growth,"locus YGR078C, strain PAC10, active compounds read low",0.958
same,normalized growth,"locus YGR135W, strain pre9, active compounds read low",0.089 (active)
same,normalized growth,"locus YGR229C, strain SMI1, active compounds read low",0.981
same,normalized growth,"locus YGR252W, strain gcn5, active compounds read low",0.255 (active)
same,normalized growth,"locus YHR013C, strain ard1, active compounds read low",0.986
same,normalized growth,"locus YHR027C, strain rpn1, active compounds read low",0.972
same,normalized growth,"locus YHR030C, strain SLT2, active compounds read low",0.998 and 1.06
same,normalized growth,"locus YHR079C, strain IRE1 (second series), active compounds read low",0.791 (active)
same,normalized growth,"locus YHR079C, strain IRE1, active compounds read low",1.09
same,normalized growth,"locus YHR094C, strain hxt1, active compounds read low",0.25 (active)
same,normalized growth,"locus YHR129C, strain ARP1, active compounds read low",0.999
same,normalized growth,"locus YHR142W, strain chs7, active compounds read low",0.968
same,normalized growth,"locus YHR200W, strain rpn10, active compounds read low",0.26 (active)
same,normalized growth,"locus YIL066C, strain RNR3, active compounds read low",1.04
same,normalized growth,"locus YIL073C, strain SPO22, active compounds read low",1.06
same,normalized growth,"locus YIL125W, strain kgd1, active compounds read low",0.521 (active)
same,normalized growth,"locus YIR030C, strain dcg1, active compounds read low",0.629 (active)
same,normalized growth,"locus YJL092W, strain hpr5, active compounds read low",0.969
same,normalized growth,"locus YJL095W, strain BCK1 (second series), active compounds read low",0.966
same,normalized growth,"locus YJL095W, strain BCK1, active compounds read low",0.999 and 1.02
same,normalized growth,"locus YJL115W, strain asf1, active compounds read low",0.962
same,normalized growth,"locus YJL129C, strain trk1, active compounds read low",0.936
same,normalized growth,"locus YJL134W, strain LCB3, active compounds read low",0.991
same,normalized growth,"locus YJL154C, strain vps35, active compounds read low",0.945
same,normalized growth,"locus YJL164C, strain tpk1, active compounds read low",1
same,normalized growth,"locus YJL166W, strain qcr8, active compounds read low",0.977
same,normalized growth,"locus YJL168C, strain set2, active compounds read low",0.453 (active)
same,normalized growth,"locus YJL187C, strain SWE1 (second series), active compounds read low",1
same,normalized growth,"locus YJL187C, strain SWE1, active compounds read low",0.964
same,normalized growth,"locus YJR043C, strain POL32, active compounds read low",1.02
same,normalized growth,"locus YJR066W, strain TOR1, active compounds read low",0.989
